Laboratory results as given in PubChem BioAssay (NCATS).
Records with an inconclusive call do not appear. Values without a mark were called inactive. The source made the active and inactive calls. Calls follow the shape of the dose curve; as a rule, active = well fitted inhibition curve with a large enough effect; inconclusive = small, poorly fitted or top-dose-only effect; inactive = flat fitted curve, though single readings scatter.

System: HaCat
Assay: Cytotoxic Profiling of Annotated Libraries Using Quantitative High-Throughput Screening (AID 1296008); also: nearly all actives have a fitted effect of over 60% in size
Settings: Five cell lines viability, CellTiter-Glo ATP luminescence, 48-72 h; max response: active compounds read low
Summary of the method: (§1)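 Compounds were pin-transferred onto cells and incubated 48 or 72 hr at 37 degree Celsius, 95% humidity. CellTiter-Glo was added, plates sat 10 min at room temperature, then ATP-coupled luminescence was imaged as the viability read-out.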
% is scaled to controls: 0 for no effect and ±100 for the full control effect; potency is read from the fitted curve at half-maximal effect.

SMILES | outcome | max response [%]
O=S(=O)(Nc1cc(Cl)c(Oc2cnc3ccccc3c2)c(Cl)c1)c1ccc(Cl)cc1Cl | inactive | –
C=C1/C(=C/C=C2\CCC[C@]3(C)[C@@H]([C@H](C)/C=C/[C@H](O)C4CC4)CC[C@@H]23)C[C@@H](O)C[C@@H]1O | – | -5.44
C[C@@H]1CN(CC(=O)N2CC(C)(C)c3ncc(Cc4ccc(F)cc4)cc32)[C@@H](CN2CCOC[C@H]2C)CN1 | inactive | –
CCCCCc1ccc(/C=C/C(=O)Nc2cc(Cl)ccc2C(=O)O)cc1 | – | -35.2
O=C1NC(=O)C(c2cnc3ccccn23)=C1c1cn2c3c(cc(F)cc13)CN(C(=O)N1CCCCC1)CC2 | inactive | –
Cc1cc2c(F)c(Oc3ncnn4cc(OCC(C)OC(=O)C(C)N)c(C)c34)ccc2[nH]1 (configuration not stated) | inactive | –
O=C(Nc1ccc(-c2ccc(Cl)c(Cl)c2)cc1)C1=C(O)c2ccccc2S(=O)(=O)N1 | – | -6.44
Cc1[nH]c(/C=C2\C(=O)Nc3ccc(S(=O)(=O)N(C)c4cccc(Cl)c4)cc32)c(C)c1C(=O)N1CCN(C)CC1 | inactive | –
Cc1cccc(-c2[nH]ncc2-c2ccnc3ccccc23)n1 | inactive | –
COc1cc(C[C@H]2C(=O)OC[C@@H]2Cc2ccc(OC)c(OC)c2)ccc1O | inactive | –
N#Cc1ccc(O[C@@H]2c3ccccc3C[C@H]2N2CCC[C@@H](N)C2)c(Cl)c1 | inactive | –

System: NIH3T3
Assay: as above
Settings: Five cell lines viability, CellTiter-Glo ATP luminescence, 48-72 h; max response: active compounds read low
Summary of the method: as §1

SMILES | Potency | outcome | max response [%]
C=CC(=O)Nc1cccc(Nc2nc(Nc3ccc(OCCOC)cc3)ncc2F)c1 | 5.8 µM (active) | – | –
C=C1C(=O)O[C@H]2C3=C(C)CCC[C@]3(C)C(=O)C[C@@H]12 | 16.4 µM (active) | – | –
C#CC(=O)N(c1ccc(OC)cc1OC)C(C(=O)NCC(=O)OCC)c1cccs1 (configuration not stated) | 0.164 µM (active) | – | –
Cn1nc(-c2ccc(C(F)(F)F)cc2)nc2c(=O)n(C)c(=O)nc1-2 | 1.3 µM (active) | – | –
COC1CC(O[C@H]2CC[C@]3(C)C4CC[C@]5(C)C(C6=CC(=O)OC6)=CCC56OC46CC[C@@H]3C2)OC(C)C1O[C@@H]1O[C@H](CO[C@@H]2O[C@H](CO)[C@@H](O)[C@H](O)[C@H]2O)[C@@H](O)[C@H](O)[C@H]1O (some centres not stated) | – | inactive | –
COC(=O)C1=COC(O[C@@H]2O[C@H](CO[C@@H]3O[C@H](COC(=O)/C=C\c4ccc(O)cc4)[C@@H](O)[C@H](O)[C@H]3O)[C@@H](O)[C@H](O)[C@H]2O)C2C(CO)=CCC12 (some centres not stated) | – | – | -28.7
C[C@H](Nc1ncnc2nc[nH]c12)c1cc2cccc(Cl)c2c(=O)n1-c1ccccc1 | 4.61 µM (active) | – | –
C[C@@H]1CN(CC(=O)N2CC(C)(C)c3ncc(Cc4ccc(F)cc4)cc32)[C@@H](CN2CCOC[C@H]2C)CN1 | – | inactive | –
Cc1nc(C#Cc2ccnc(Cl)c2)c(C)n1-c1ccc(F)cc1 | – | – | -10.7
O=C(Nc1cccnn1)N1CCN(c2nccc(-c3ccc(F)c(F)c3)n2)CC1 | – | – | -4.62
Cc1cc(Nc2nc(-c3ccccc3)nc3ccccc23)n[nH]1 | 9.2 µM (active) | – | –
CCOc1cc(C(C)(C)C)ccc1C1=N[C@@](C)(c2ccc(Cl)cc2)[C@@](C)(c2ccc(Cl)cc2)N1C(=O)N1CCN(CC(=O)N2CCOCC2)CC1 | 10.1 µM (active) | – | –
COC1CC(O[C@H]2CC[C@]3(C)C4CC[C@@]5(C)C(=O)[C@]4(CC[C@@H]3C2)CC[C@@H]5C2=CC(=O)OC2)OC(C)C1OC1OC(COC2OC(CO)C(O)C(O)C2O)C(O)C(O)C1O (some centres not stated) | – | inactive | –
COc1cc(C(N)=O)nc(-c2ccccn2)c1O | – | – | -4.41
O=C(NO)c1cnc(N2CCN(S(=O)(=O)c3ccc4ccccc4c3)CC2)nc1 | 2.24 µM (active) | – | –
CC1CCCC[C@H]2C(=O)C=C[C@H](O)[C@@H]2CC(=O)O1 (some centres not stated) | 18.4 µM (active) | – | –

SMILES | Potency | outcome | max response [%]
C=C1C(=O)O[C@@H]2[C@H]1CC(=O)[C@H](C)[C@@](O)(C(=O)/C=C/C)[C@H]2OC(=O)C(C)CC (some centres not stated) | 4.04 µM (active) | – | –
Cc1cc2c(cc1N1C(=O)c3cccc4c(CCCO)ccc(c34)C1=O)n(C)c(=O)n2C | 1.53 µM (active) | – | –
Cc1cc(C(=O)Nc2cc(Nc3ccc4c(/C=C/c5ccccn5)n[nH]c4c3)ccc2F)n(C)n1 | 0.731 µM (active) | – | –
CC1CCC/C=C/C(=O)c2c(O)cc(O)cc2CC(=O)O1 (configuration not stated) | 14.6 µM (active) | – | –
C=C1CC2OC(=O)C(=C)C2C(OC(=O)/C(C)=C\C)CC2(C)OC1=CC2=O (configuration not stated) | 12.8 µM (active) | – | –
CC(C)(O)/C=C/C(=O)[C@](C)(O)[C@H]1[C@H](O)C[C@@]2(C)[C@@H]3CC=C4[C@@H](C[C@H](O[C@@H]5O[C@H](CO)[C@@H](O)[C@H](O)[C@H]5O)C(=O)C4(C)C)[C@]3(C)C(=O)C[C@]12C | – | inactive | –
COc1cc(C[C@H]2C(=O)OC[C@@H]2Cc2ccc(OC)c(OC)c2)ccc1O | – | – | -24.5
Nc1ncnc2c1nc(Cl)n2C1OC2COP(=O)(O)OC2C1O (configuration not stated) | 5.8 µM (active) | – | –
C=C1C(=O)O[C@@H]2C(OC(=O)/C(C)=C\C)/C(C)=C\C(=O)/C=C(\C)C[C@H](O)[C@@H]12 (some centres not stated) | 9.04 µM (active) | – | –
Cc1noc(-c2ccc(-c3ccc(CC(=O)O)cc3)cc2)c1NC(=O)O[C@H](C)c1ccccc1Cl | 7.31 µM (active) | – | –
CN1CCN(C2CCN(C(=O)Nc3cc(Oc4ccc(NC(=O)C5(C(=O)Nc6ccc(F)cc6)CC5)c(F)c4)ccn3)CC2)CC1 | 2.59 µM (active) | – | –
Cc1[nH]c2ccc(F)cc2c1-c1nc2c3cccnc3c3ncccc3c2[nH]1 | 14.6 µM (active) | – | –
c1ccc(-c2ccc(CNc3nc(-c4ccccn4)nnc3-c3ccccc3)cc2)cc1 | 3.66 µM (active) | – | –
CNC(=O)[C@@H](c1ccccc1)N1CCc2cc(OC)c(OC)cc2[C@@H]1CCc1ccc(C(F)(F)F)cc1 | – | – | -22.6
C=C(C)C(=O)O[C@H]1[C@H]2C(=C)C(=O)O[C@@H]2C[C@@H](C)[C@@H]2O[C@@H]2C(=O)[C@](C)(O)[C@@H]1OC(=O)C(=C)C | 3.55 µM (active) | – | –
